This passage reports z-score results from PubChem BioAssay.

The structures appear in SMILES notation. Active and inactive are the calls of the source.

A short description of the assay: E. coli acrAB mutant growth effects, primary screen, E. coli filamentation inducers, strain DRC39, OD650, 48 h (AID 1179).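 Also: screen aims at cell division blockers that make cells filament.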 The note with it: E. coli DRC39 delta-acrAB growth, higher = more signal, called active from +8 up or from −8 down.
In the case of `COc1ccc([Si](C)(C)[C@@H]2[C@@H](CC(=O)N(CCO)Cc3ccccc3)O[C@]3(C(=O)N(Cc4ccc(N5CCOC5=O)cc4)c4ccccc43)[C@H]2C)cc1`, the z-score was 0.307 (inactive).
For `COc1ccccc1CN1C(=O)c2ccccc2[C@](Cc2ccccc2I)(C(=O)NCCN2CCOCC2)[C@@H]1c1ccc(CO)cc1`, the z-score was 0.908 (inactive).
Regarding `CN(C)CCCN1C(=O)[C@@]2(Cc3ccccc31)c1ccccc1C(=O)N(Cc1ccccc1)[C@H]2c1ccc(CO)cc1`, the z-score was -0.245 (inactive).
The figure for `Cc1ccc(S[C@]2(C(=O)O)CC(=O)N(Cc3ccccc3C(F)(F)F)[C@@H]2c2ccc(CO)cc2)cc1` is 1.14 (inactive); for `CCOC(=O)C1=CC[C@@H](c2ccccc2)N(S(=O)(=O)c2ccc(C)cc2)[C@H]1C=C(C)C` it is 0.449 (inactive).
Take `COCCOC(=O)N1C(=O)[C@@]2(c3cc(C#CCNC(N)=O)ccc31)[C@H](C(=O)N1CCCCCCC1)[C@H]1C(=O)O[C@H](c3ccccc3)[C@H](c3ccccc3)N1[C@@H]2c1ccc(OCCO)cc1`: the z-score was 0.531 (inactive).
The figure for `CC(C)CNC(=O)[C@@]1(C)c2ccccc2C(=O)N(Cc2ccccc2)[C@H]1c1ccc(CO)cc1` is -0.185 (inactive); for `C=CCC(OC(C)=O)[C@@H]1[C@@H](N(Cc2ccc(-c3ccccc3)cc2)C(=O)c2cccc3ccccc23)c2cc(OCCCO)ccc2N1C(=O)c1ccc2ccccc2n1` (some centres undefined) it is 0.376 (inactive).
With `COc1ccc([Si](C)(C)[C@@H]2[C@@H](CCO)O[C@]3(C(=O)N(Cc4ccccc4)c4ccc(N5C(=O)COc6ccccc65)cc43)[C@H]2C)cc1`, the z-score was -0.266 (inactive).
